PG9 binder = binders of HIV-1 gp120 antibody PG9, primary screen, biochemical, TR-FRET | HIV-1 gp120 / PG9 antibody interaction | TR-FRET gp120-PG9 antibody binding | inhibition, % at 6.7 µM | 360,000 compounds, 0.43% hits; in the data active means inhibition above about 8.5%
NR1D1 modulator = modulators of Rev-erb alpha DNA binding, primary screen, biochemical, FITC-DNA, fluorescence polarization, uHTS | Nuclear receptor subfamily 1 group D member 1 (Homo sapiens), P20393 | Rev-erbα–FITC-DNA binding, 90 min | activity, % at 10 µM | 370,000 compounds, 0.79% hits | AID 1259318, 2017;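 active means activity above about 14%, limit read from the data; passing the limit was not always enough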;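 further: 0% = DMSO wells with 35 nM protein and 100% = DMSO wells with 750 nM protein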
Target sequence (P20393 whole entry, looked up): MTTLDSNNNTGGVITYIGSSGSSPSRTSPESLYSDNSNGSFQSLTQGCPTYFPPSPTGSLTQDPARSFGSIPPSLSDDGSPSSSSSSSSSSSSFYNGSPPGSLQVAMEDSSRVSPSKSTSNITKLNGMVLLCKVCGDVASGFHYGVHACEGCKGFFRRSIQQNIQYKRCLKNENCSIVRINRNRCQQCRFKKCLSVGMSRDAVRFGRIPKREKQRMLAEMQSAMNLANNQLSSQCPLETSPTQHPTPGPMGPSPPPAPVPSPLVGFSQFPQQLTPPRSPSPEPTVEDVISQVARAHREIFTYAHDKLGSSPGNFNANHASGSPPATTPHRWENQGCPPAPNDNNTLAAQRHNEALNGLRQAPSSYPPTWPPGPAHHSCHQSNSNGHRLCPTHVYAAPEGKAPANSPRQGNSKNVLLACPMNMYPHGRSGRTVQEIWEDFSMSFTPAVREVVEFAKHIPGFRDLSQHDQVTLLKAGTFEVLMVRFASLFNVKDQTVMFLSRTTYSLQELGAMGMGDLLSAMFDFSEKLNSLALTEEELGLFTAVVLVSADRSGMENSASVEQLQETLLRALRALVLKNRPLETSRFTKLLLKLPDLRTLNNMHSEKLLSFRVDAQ
GASC-1 inh = inhibitors of GASC-1 histone demethylase, primary screen, biochemical, fluorescence, DELFIA europium; Lysine-specific demethylase 4C (Homo sapiens), Q9H3R0; GST-JMJD2C(1-420) H3K9me3 demethylation; inhibition, % at 2.35 µM; 330,000 compounds, 0.069% hits;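 active means more than half of a compound's replicate wells show inhibition beyond 50%, single wells judged on their own value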;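 further: signal counts dimethyl H3K9 product captured on neutravidin plate; 0% = median of DMSO wells and 100% = 0.3 times that DMSO median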
PP1 counter = PP1-alpha phosphatase inhibitors, primary screen, counter-screen for PP5 inhibitor project, biochemical, fluorescence, OMFP substrate, single point; purified PP1alpha; inhibition, % at 6.7 µM; 320,000 compounds, 0.9% hits; AID 2235, 2010;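 active means inhibition above the mean inhibition of all tested compounds plus 3 SD, computed separately for each screening campaign, cut at about 15% in these data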
KLK7 zymogen act = proKLK7 zymogen activators, primary screen, biochemical, fluorescence intensity; 370,000 compounds, 0.9% hits; activation, % at 7 µM; purified proKLK7, EDANS-DABCYL substrate fluorescence; 100% is mature enzyme control, 0% vehicle; Kallikrein-7 (Homo sapiens), P49862;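 active means activation above the mean of all tested compounds plus 3 SD, computed per campaign excluding outliers beyond control limits, cut at about 13% in these data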
PP5 inh = PP5 phosphatase inhibitors, primary screen, biochemical, fluorescence; 320,000 compounds, 0.18% hits; purified PP5c, OMFP substrate fluorescence; Serine/threonine-protein phosphatase 5 (Homo sapiens), P53041; inhibition, % at 6.7 µM; AID 1987, 2009;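 active means inhibition above the campaign's mean inhibition across all tested compounds plus 3 SD, cut at about 9.5% in these data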;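 further: 0% = DMSO only and 100% = 100 µM cantharidin control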
PP1 confirm = PP1 phosphatase inhibitors, confirmation, biochemical, fluorescence, OMFP substrate, triplicate. AID 2358, 2010. purified PP1alpha. 1,900 compounds, 52% hits. shares compounds with PP1 counter. inhibition, % at 6.7 µM;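 active means mean PP1 inhibition above a set limit taken from the earlier primary screen, cut at about 15% in these data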
PP5 inh counter = PP5 phosphatase inhibition by PP1 hits, confirmation, counter-screen for PP1 inhibitor project, biochemical, fluorescence, triplicate | shares compounds with PP1 counter | purified PP5c, OMFP fluorescence | inhibition, % at 6.7 µM | 1,900 compounds, 4% hits | AID 2360, 2010;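 active means mean PP5 inhibition over triplicate wells above about 9.5% taken from the earlier PP1 screen, limit read from the data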
* marks the source's active call; other numbers are inactive results; nt = not tested or not shown. Rows were chosen to be rich in hits. Some 2.8% of all compounds tested hit in one or more screens of this group.

SMILES | PG9 binder | NR1D1 modulator | GASC-1 inh | PP1 counter | KLK7 zymogen act | PP5 inh | PP1 confirm | PP5 inh counter
O=S(=O)(c1ccc(N2CCC(c3ccc(Cl)cc3)=N2)cc1)N(CCO)CCO | 1 | -4 | 1 | 2 | -374 | 4 | nt | nt
CCOC(=O)C1=C(O)C(=O)NC(c2ccccc2)=C(OC2CCCCC2)C1 | -1 | -10 | -6 | 24* | 0 | 1 | 31* | -1
COCCN1Cc2cc(C(=O)OC)c3c(c2C1=O)c1cc(OC)ccc1n3S(C)(=O)=O | -1 | 2 | nt | nt | 1 | nt | nt | nt
Brc1ccc(N/N=C(/N=Nc2nn[nH]n2)c2ccccc2)cc1 | -2 | 4 | nt | 19* | 0 | 6 | 24* | 7
O=c1[nH]c(C2CCN(S(=O)(=O)c3ccc4c(c3)OCCO4)CC2)nc2c1nnn2Cc1ccccc1F | 2 | -1 | -11 | 5 | 0 | 3 | nt | nt
COCCn1c(=NC(=O)/C=C/c2ccccc2Cl)sc2cc(NC(C)=O)ccc21 | 2 | 0 | -3 | 9 | 0 | 0 | nt | nt
CC(=O)C1=C(O)C(=O)N(CCc2c[nH]c3ccccc23)C1c1ccc(C)cc1 (stereo not drawn) | 0 | 0 | -1 | 26* | 0 | 4 | 23* | -4
CS(=O)(=O)Nc1nc2n(n1)C(c1ccccc1)C=C(c1ccc(Br)cc1)N2 (stereo not drawn) | nt | nt | 13 | -2 | nt | -2 | nt | nt
Cc1ccc(S(=O)(=O)N2c3ccc(F)cc3C[C@H]2CSc2ccccc2)cc1 | nt | -3 | nt | nt | nt | nt | nt | nt
N#CCC[C@@H]1CC[C@]2(CCCN(C(=O)c3ccno3)C2)O1 | nt | -4 | nt | nt | 0 | nt | nt | nt
Cc1c(C(=O)N2CCN(c3ccccn3)CC2)sc2ncnc(N3CCN(c4ccccc4)CC3)c12 | 1 | 0 | -6 | 5 | 1 | 6 | nt | nt
O=C(CNS(=O)(=O)c1ccc(Br)cc1Cl)OCC(=O)c1ccc[nH]1 | 0 | 2 | -1 | 35* | 0 | 0 | 1 | -5
O=[N+]([O-])c1ccc(CN2CCOCCOCCN(Cc3ccc([N+](=O)[O-])cc3Cl)CCOCC2)c(Cl)c1 | nt | -3 | nt | nt | nt | nt | nt | nt
COCc1nc2sc3c(c2c(=O)[nH]1)CCCC3 | -4 | 0 | -8 | -1 | -1 | 0 | nt | nt
O=C(CSc1nc2ccccc2o1)NN=C/C=C/c1ccccc1 | nt | 1 | nt | nt | 0 | nt | nt | nt
CCCCCN(C(=O)CCC(=O)OCC(=O)c1ccc(C(C)CC)cc1)c1c(N)n(CCCC)c(=O)[nH]c1=O (stereo not drawn) | nt | nt | 8 | 29* | nt | 0 | 0 | 1
CCn1c(CC(=O)Nc2ccc(C)cc2)nnc1SCC(=O)N1CCOCC1 | 0 | -2 | -12 | 26* | 1 | 1 | 1 | 0
Cc1ccccc1NC(=O)CN1C(=O)N/C(=C\c2ccccc2OCc2ccc(C(=O)O)cc2)C1=O | -2 | -2 | 17 | 18* | 2 | 3 | 16* | -7
O=C(NCCC1=CCCCC1)C1CCN(S(=O)(=O)c2ccccc2[N+](=O)[O-])CC1 | nt | 6 | nt | nt | 0 | nt | nt | nt
c1ccc(-c2cc(-c3nnc4n3N=C(c3ccc5ccccc5c3)CS4)[nH]n2)cc1 | -2 | -5 | 8 | 30* | 0 | 5 | 23* | -2
CCOC(=O)C1=C(c2ccccc2)NC(N)=NC1c1ccc(OCc2ccc(C(=O)OC)cc2)cc1 (stereo not drawn) | -2 | -1 | -8 | 44* | 1 | 2 | 31* | -4
CCN(Cc1ccccc1)c1ccc(/C=N/N=C(N)N)cc1 | -2 | 0 | 7 | 18* | 3 | 2 | 3 | -1
CCCCOC(=O)c1ccc(NC(=O)c2ccccc2OC)cc1 | -2 | -3 | 17 | 64* | 0 | 7 | 1 | 2
COc1ccc(CCn2c(=N)c(C(=O)NCC3CCCO3)cc3c(=O)n4ccccc4nc32)cc1 (stereo not drawn) | -1 | -1 | 8 | -4 | 1 | -2 | nt | nt
COC(=O)[C@]12C[C@H](CC(=O)N3CCN(C(=O)C4CC4)CC3)C(=O)N(Cc3cccc4ccccc34)C1=C[C@H](C(C)(C)C)O[C@@H]2C | nt | 0 | nt | nt | 0 | nt | nt | nt
SMILES | PG9 binder | NR1D1 modulator | GASC-1 inh | PP1 counter | KLK7 zymogen act | PP5 inh | PP1 confirm | PP5 inh counter
O=C(CSc1nc2c([nH]c3ccccc32)c(=O)n1-c1cccc(Cl)c1)N1CCOCC1 | 2 | -14 | 5 | 22* | 1 | -2 | 25* | -2
COc1ccc(C2=NN(C(=O)CCC(=O)O)C(c3ccc([N+](=O)[O-])cc3)C2)cc1 (stereo not drawn) | -1 | -8 | -6 | nt | -1 | nt | nt | nt
Cc1ccc2c(c1)-c1c(cnn1CC(=O)NCCc1ccccc1F)CO2 | nt | 0 | nt | nt | 0 | nt | nt | nt
COc1ccc(C(=O)/C=C(\Nc2ccc(F)cc2)c2ccc(OC)cc2OC)c(OC)c1 | nt | 4 | nt | nt | 0 | nt | nt | nt
O=C(CN1CCN(Cc2ccccc2)CC1)N/N=C\c1ccccc1[N+](=O)[O-] | nt | 1 | nt | nt | 0 | nt | nt | nt
CCOc1ccc2c(C)cc(=O)oc2c1OCC | -1 | -1 | -9 | -1 | 8 | 3 | nt | nt
Cc1cccn2c(Nc3ccccc3)c(-c3ccccn3)nc12 | 0 | 2 | 12 | 12 | 0 | 0 | nt | nt
COC(CNC(=O)[C@H](Cc1c[nH]c2ccccc12)NC1(C(=O)NC2CCCCC2)CCCCC1)OC | nt | -3 | nt | nt | nt | nt | nt | nt
COc1cnc(-c2ccccc2)nc1Sc1ccccc1 | 3 | 0 | 2 | -8 | 0 | 1 | nt | nt
Cc1ccn2c(Nc3ccccc3)c(-c3ccccn3)nc2c1 | -1 | 3 | -2 | 31* | 0 | 2 | 33* | -1
CCOC(=O)CC[C@@H]1CC[C@]2(CCCN(Cc3nccs3)C2)O1 | nt | -2 | nt | nt | -1 | nt | nt | nt
O=C(Nc1ccc(S(=O)(=O)N2CCCCCC2)cc1)c1[nH]ncc1[N+](=O)[O-] | -4 | -2 | 24 | 58* | 0 | 0 | 16* | -4
COc1ccc(CCNC(=O)COc2ccc(S(=O)(=O)NCC(C)C)cc2Cl)cc1OC | 2 | 0 | 3 | 18* | -1 | 2 | -1 | 0
COc1ccc(OC)c(/C=N/NC(=O)c2cc3c(OC)cccc3[nH]2)c1 | -1 | -1 | -2 | -4 | -15 | 7 | nt | nt
Cc1c(CCOC(=O)CC23CC4CC(CC(C4)C2)C3)sc[n+]1CC(=O)c1ccccc1 | 2 | 6 | -20 | 26* | 1 | -2 | -5 | -1
N=C1/C(=C\c2ccc(-c3cccc(C(=O)O)c3)o2)C(=O)N=C2SC=C(c3ccccc3)N12 | -2 | -11 | 5 | 45* | 1 | 1 | 32* | -2
COC(=O)C1=C(C)N(C)C(=NCc2ccccc2)NC1c1ccccc1C(F)(F)F (stereo not drawn) | -1 | 2 | nt | nt | 0 | nt | nt | nt
CCc1cc(=O)oc2cc(OS(C)(=O)=O)ccc12 | -1 | 2 | 4 | -2 | -13 | 2 | nt | nt
